{"source": "PubChem BioAssay (NCATS)", "assay": "P-glycoprotein substrates identified in KB-8-5-11 adenocarcinoma cell line, qHTS therapeutic library screen (AID 1346987); note: nearly all actives have a fitted effect of over 65% in size; for activity change, negative = cytotoxicity: series mostly up to about 44 µM", "in_short": "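Human cervical adenocarcinoma KB-8-5-11 cells, selected in colchicine to over-express P-gp and assayed without it, were exposed for 72 h to titrated compounds. An ATP-based luminescent viability signal gave AC50.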", "note": "Inconclusive results are not listed. Where a call stands in place of a potency, no number is given. Unmarked numbers belong to inactive results. Activity calls are given as the source filed them. Calls come from the whole dose curve; as a rule, active = well fitted inhibition curve with a large enough effect; inconclusive = small, poorly fitted or top-dose-only effect; inactive = flat fitted curve, though single readings scatter.", "data": [{"smiles": "COC(=O)C(Cc1ccccc1)NC(=O)c1ccccc1", "note": "(stereo not given)", "values": [{"measurement": "Potency", "result": "inactive"}]}, {"smiles": "Cc1cc(Cn2cnc3c2CC(C(=O)O)N(C(=O)C(c2ccccc2)c2ccccc2)C3)ccc1N(C)C", "note": "(stereo not given)", "values": [{"measurement": "Potency", "result": "inactive"}]}, {"smiles": "O=C(/C=C/c1ccc(O)c(O)c1)O[C@H]1[C@H](OC2CCCCC2O)O[C@H](CO)[C@@H](O)[C@@H]1O", "note": "(stereo not given in full)", "values": [{"measurement": "Potency", "result": "inactive"}]}, {"smiles": "On1ncc(C2CCNCC2)c1-c1cccc(-c2ccccc2)c1", "values": [{"measurement": "Potency", "result": "inactive"}]}, {"smiles": "CC(=O)OCC1OC(O[C@H]2CC[C@]34C[C@]35CC(O)[C@]3(C)[C@@H]([C@H](C)CC/C=C(\\C)C(=O)O)C(O)C[C@@]3(C)C5CC[C@H]4C2(C)C)C(O)C(O)C1OC1OCC(O)C(O)C1O", "note": "(stereo not given in full)", "values": [{"measurement": "outcome", "result": "inactive [at 9.29 µM]"}]}, {"smiles": "C[C@@H]1O[C@@H](OC2C(O[C@H]3[C@H](O[C@H]4CC[C@@]5(C)C(CC[C@]6(C)C5CC=C5C7CC(C)(C)CC(O)[C@]7(C)CC[C@]56C)C4(C)C)O[C@H](C(=O)O)[C@@H](O)[C@@H]3O)OC(CO)C(O)C2O)[C@H](O)[C@H](O)[C@H]1O", "note": "(stereo not given in full)", "values": [{"measurement": "activity change, negative = cytotoxicity", "result": "3.3% [at 9.29 µM]"}]}, {"smiles": "COC(=O)C1=COC(O[C@@H]2O[C@H](CO)[C@@H](O)[C@H](O)[C@H]2O)C2C(C)C(=O)CC12", "note": "(stereo not given in full)", "values": [{"measurement": "Potency", "result": "inactive"}]}, {"smiles": "C=C1C(OC(C)=O)[C@@]23CCC4[C@](C)(C(=O)O)CCC[C@@]4(C)[C@]2(O)CC[C@H]1C3", "note": "(stereo not given in full)", "values": [{"measurement": "Potency", "result": "inactive"}]}, {"smiles": "CC1=C(C)C(=O)OC(C(C)C2C(O)CC3C4C5OC5C5(O)CC(OC6OC(CO)C(OC7OC(C)C(O)C(O)C7O)C(O)C6O)CC(O)C5(C)C4CCC32C)C1", "note": "(stereo not given)", "values": [{"measurement": "Potency", "result": "inactive"}]}, {"smiles": "CC1OC(OC2C(OC3C(O[C@H]4CC[C@@]5(C)C(CC[C@]6(C)C5CC=C5C7CC(C)(C)CC(O)[C@]7(C)CC[C@]56C)C4(C)C)OC(C(=O)O)C(O)C3O)OCC(O)C2O)C(O)C(O)C1O", "note": "(stereo not given in full)", "values": [{"measurement": "outcome", "result": "inactive [at 9.29 µM]"}]}]}
